From PubChem BioAssay
For some of these results: Results with a measured potency or affinity are listed apart. The source made the active and inactive calls. Unless noted, no rule for the calls is given here.

Legend:
[1] = antimalarial activity against Dd2 strain (AID 2302;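 active = growth inhibition above 50% at the single 2 µM test dose, taken to imply half-maximal potency below 2 µM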;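 also: 0% = DMSO untreated growth and 100% = chloroquine plus artemisinin killed control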); conditions: P. falciparum Dd2 in RBCs, LDH growth readout, 72 h; at 2 µM; hits give high values
[2] = HepG2 cytotoxicity, primary screen, cytotoxicity control for P. falciparum antimalarial project, cell-based, ATP luminescence (AID 2303;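 active = inhibition above 50%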;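 also: 0% = DMSO wells and 100% = digitonin-killed cells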); conditions: HepG2 viability, 24-48 h, at 10 µM, hits give high values
[3] = target: L-lactate dehydrogenase (Plasmodium falciparum (isolate CDC / Honduras)) (UniProt Q27743); assay: PfLDH activity inhibition – cell lysate, 3D7 strain, counter-screen for P. falciparum growth inhibition project (AID 2304);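 also: 0% = vehicle and 100% = reference inhibitor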; conditions: P. falciparum 3D7 crude extract, LDH APAD/NBT absorbance; at 2 µM; hits give high values
Sequence of L-lactate dehydrogenase (Plasmodium falciparum (isolate CDC / Honduras)) (Q27743 whole entry, looked up): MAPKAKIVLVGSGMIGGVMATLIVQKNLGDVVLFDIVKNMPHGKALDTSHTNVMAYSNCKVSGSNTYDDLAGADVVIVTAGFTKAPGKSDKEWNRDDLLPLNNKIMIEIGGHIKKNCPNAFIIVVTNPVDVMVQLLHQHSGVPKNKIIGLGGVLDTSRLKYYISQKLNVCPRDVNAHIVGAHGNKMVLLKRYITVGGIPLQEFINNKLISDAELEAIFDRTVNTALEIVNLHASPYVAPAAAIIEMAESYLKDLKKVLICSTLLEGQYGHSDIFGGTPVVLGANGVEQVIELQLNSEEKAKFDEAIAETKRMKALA

[4] = inhibition of 3D7 malaria parasite growth – strain 3D7 (AID 2306);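 also: 0% = DMSO wells and 100% = chloroquine plus artemisinin control wells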; conditions: P. falciparum 3D7 erythrocytic growth, LDH absorbance, 72 h; at 2 µM; hits give high values
[5] = target: Calcium-dependent protein kinase 1 (Plasmodium falciparum (isolate 3D7)) (UniProt P62344); assay: PfCDPK1 kinase inhibitors, biochemical, TCAMS library (AID 1159585; cut-off not given, nearly all actives have IC50 up to about 0.98 µM;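 also: inhibitors leave more ATP so luminescence rises with inhibition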); conditions: recombinant PfCDPK1, Kinase-Glo ATP depletion luminescence
Sequence of Calcium-dependent protein kinase 1 (Plasmodium falciparum (isolate 3D7)) (P62344 whole entry, looked up): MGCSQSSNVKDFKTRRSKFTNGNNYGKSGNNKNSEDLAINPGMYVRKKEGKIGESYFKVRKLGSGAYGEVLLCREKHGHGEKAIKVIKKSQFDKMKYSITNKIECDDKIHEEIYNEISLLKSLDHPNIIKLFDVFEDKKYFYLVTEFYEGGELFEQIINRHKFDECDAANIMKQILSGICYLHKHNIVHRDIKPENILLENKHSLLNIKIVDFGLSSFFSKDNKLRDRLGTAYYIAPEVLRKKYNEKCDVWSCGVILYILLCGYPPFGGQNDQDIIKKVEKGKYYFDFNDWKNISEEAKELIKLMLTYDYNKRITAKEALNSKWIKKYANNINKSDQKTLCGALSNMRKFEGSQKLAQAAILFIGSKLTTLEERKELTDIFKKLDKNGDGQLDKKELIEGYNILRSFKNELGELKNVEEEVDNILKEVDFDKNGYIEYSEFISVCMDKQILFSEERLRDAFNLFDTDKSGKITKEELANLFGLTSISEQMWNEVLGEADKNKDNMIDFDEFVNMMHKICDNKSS

[6] = target: Plasmodium falciparum protein kinase 6 (PK6, PF3D7_1337100) (UniProt Q8IDW1); assay: PfPK6 kinase inhibitors, biochemical, TCAMS library (AID 1159586); conditions: recombinant PfPK6, Kinase-Glo ATP depletion luminescence
Sequence of Plasmodium falciparum protein kinase 6 (PK6, PF3D7_1337100) (Q8IDW1 1-305): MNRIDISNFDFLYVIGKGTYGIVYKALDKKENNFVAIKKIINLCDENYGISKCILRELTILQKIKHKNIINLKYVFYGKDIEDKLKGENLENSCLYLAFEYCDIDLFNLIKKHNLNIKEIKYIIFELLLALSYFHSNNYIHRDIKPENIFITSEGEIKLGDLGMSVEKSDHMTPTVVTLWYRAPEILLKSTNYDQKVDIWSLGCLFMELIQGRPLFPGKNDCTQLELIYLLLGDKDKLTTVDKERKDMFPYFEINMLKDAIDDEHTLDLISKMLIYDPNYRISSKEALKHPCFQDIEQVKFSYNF

[7] = target: Protein kinase 7 (PK7), Plasmodium falciparum 3D7 (PF3D7_0213400) (UniProt Q7YTF7); assay: inhibition of Plasmodium PK7 catalytic activity – biochemical, TCAMS antimalarial set, Kinase-Glo luminescence (AID 1159587); conditions: recombinant PfPK7, Kinase-Glo ATP depletion luminescence
Sequence of Protein kinase 7 (PK7), Plasmodium falciparum 3D7 (PF3D7_0213400) (Q7YTF7 1-343): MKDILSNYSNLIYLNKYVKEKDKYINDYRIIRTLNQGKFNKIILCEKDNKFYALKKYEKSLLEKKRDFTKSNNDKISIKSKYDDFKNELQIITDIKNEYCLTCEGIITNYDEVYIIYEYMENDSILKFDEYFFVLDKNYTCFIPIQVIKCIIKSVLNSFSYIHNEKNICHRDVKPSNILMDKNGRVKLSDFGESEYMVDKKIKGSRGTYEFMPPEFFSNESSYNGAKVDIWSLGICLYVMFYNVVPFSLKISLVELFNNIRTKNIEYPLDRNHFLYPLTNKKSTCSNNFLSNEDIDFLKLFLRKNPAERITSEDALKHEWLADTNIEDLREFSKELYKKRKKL

[8] = target: Calcium-dependent protein kinase 4 (Plasmodium falciparum (isolate 3D7)) (UniProt Q8IBS5); assay: PfCDPK4 kinase inhibitors, biochemical, TCAMS library (AID 1159588; cut-off not given, nearly all actives have IC50 up to about 0.91 µM); conditions: recombinant PfCDPK4, Kinase-Glo ATP depletion luminescence
Sequence of Calcium-dependent protein kinase 4 (Plasmodium falciparum (isolate 3D7)) (Q8IBS5 whole entry, looked up): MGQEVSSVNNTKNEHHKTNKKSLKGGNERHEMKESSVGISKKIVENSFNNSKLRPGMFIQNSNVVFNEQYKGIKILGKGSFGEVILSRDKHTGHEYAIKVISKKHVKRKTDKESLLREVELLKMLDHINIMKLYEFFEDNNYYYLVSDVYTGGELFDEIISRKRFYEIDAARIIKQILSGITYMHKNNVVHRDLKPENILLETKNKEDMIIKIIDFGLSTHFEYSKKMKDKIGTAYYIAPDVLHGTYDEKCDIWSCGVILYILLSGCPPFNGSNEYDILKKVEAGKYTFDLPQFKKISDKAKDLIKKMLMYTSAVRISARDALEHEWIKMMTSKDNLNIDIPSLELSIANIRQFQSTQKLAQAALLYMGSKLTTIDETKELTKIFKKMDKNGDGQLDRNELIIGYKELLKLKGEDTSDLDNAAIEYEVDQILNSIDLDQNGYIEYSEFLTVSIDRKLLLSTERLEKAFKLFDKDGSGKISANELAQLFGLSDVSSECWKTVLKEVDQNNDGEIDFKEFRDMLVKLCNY

O=C(Nc1ccc(Cn2ncc(N3CCCNCC3)c(Cl)c2=O)cc1)Nc1cc(C(F)(F)F)cc(C(F)(F)F)c1
active: growth inhibition [4] 100%
inactive: growth inhibition [1] 29% | inhibition [2] 25% | inhibition [3] 3% | outcome [5] | outcome [6] | outcome [7] | outcome [8]

COc1ccc(CN2CCCN(Cc3cccc(NC(=O)c4ccc5ccccc5c4)c3)CC2)cc1
inactive: growth inhibition [1] 11% | inhibition [2] 27% | inhibition [3] -5% | outcome [5] | outcome [6] | outcome [7] | outcome [8]
active: growth inhibition [4] 93%

CC(C)c1ccc(NC(=O)c2cccc(CN3CCCN(Cc4cccc(O)c4)CC3)c2)cc1
active: growth inhibition [4] 97%
inactive: growth inhibition [1] 33% | inhibition [2] 25% | inhibition [3] -2% | outcome [5] | outcome [6] | outcome [7] | outcome [8]

Cc1cc2nc(-c3ccc(C(=O)NC4CCN(Cc5ccccc5)CC4)s3)[nH]c2cc1C
inactive: inhibition [2] 33% | inhibition [3] 1% | outcome [5] | outcome [6] | outcome [7] | outcome [8]
active: growth inhibition [1] 82% | growth inhibition [4] 99%

Cc1cccc2[nH]c(-c3cccc(-c4ccc(CN5CCC(C(N)=O)CC5)cc4)c3)nc12
inactive: growth inhibition [1] 9% | inhibition [2] -1% | inhibition [3] 4% | outcome [5] | outcome [6] | outcome [7] | outcome [8]
active: growth inhibition [4] 89%

O=C(Nc1ccc(-c2nc3ccc(NC(=O)c4ccc(Br)cc4)cc3[nH]2)cc1)c1ccc(Br)cc1
inactive: growth inhibition [1] 4% | inhibition [2] 40% | inhibition [3] 3% | outcome [5] | outcome [6] | outcome [7] | outcome [8]
active: growth inhibition [4] 98%

NC1=NC2(CCCCC2)N(OCCCCCCc2ccccc2)C(N)=N1
active: growth inhibition [1] 69% | inhibition [2] 73% | growth inhibition [4] 100%
inactive: inhibition [3] -2% | outcome [5] | outcome [6] | outcome [7] | outcome [8]

CCCCCCCCCCS(=O)(=O)N[C@H](COCc1cccc(Oc2ccccc2)c1)COP(=O)(O)OC
active: growth inhibition [4] 87%
inactive: growth inhibition [1] -3% | inhibition [2] -1% | inhibition [3] -8% | outcome [5] | outcome [6] | outcome [7] | outcome [8]

O=C(NCCc1ccccc1)N(Cc1cccc(-c2ccc(CNCCc3ccccc3)cc2)c1)C1CCN(Cc2ccccc2)CC1
active: growth inhibition [1] 91% | inhibition [2] 94% | growth inhibition [4] 90%
inactive: inhibition [3] -5% | outcome [5] | outcome [6] | outcome [7] | outcome [8]

O=C(c1cc(-c2ccccc2O)on1)N1CCN(C(c2ccccc2)c2ccccc2)CC1
inactive: inhibition [2] 12% | inhibition [3] 1% | outcome [5] | outcome [6] | outcome [7] | outcome [8]
active: growth inhibition [1] 88% | growth inhibition [4] 97%

COc1ccccc1-c1csc(C(=O)NCC2CCN(Cc3ccc(C(C)(C)C)cc3)C2)c1 (stereo not given)
inactive: growth inhibition [1] 11% | inhibition [2] 29% | inhibition [3] 0% | outcome [5] | outcome [6] | outcome [7] | outcome [8]
active: growth inhibition [4] 93%

CCNC(=O)c1ccc2c(c1)c(C)c(C)n2Cc1ccc(F)cc1
active: growth inhibition [1] 91% | growth inhibition [4] 93%
inactive: inhibition [2] 25% | inhibition [3] -1% | outcome [5] | outcome [6] | outcome [7] | outcome [8]

O=C(N[C@@H](Cc1ccccc1)[C@H](O)CNC1CCOCC1)c1cc(C2CCCC2)cc(N2CCCCS2(=O)=O)c1
inactive: inhibition [2] 3% | inhibition [3] -1% | outcome [5] | outcome [6] | outcome [7] | outcome [8]
active: growth inhibition [1] 98% | growth inhibition [4] 100%

CCOC(=O)C(C)(C)Oc1ccc(CN(Cc2ccc(CC(C)C)cc2)C(=O)Nc2ccc(F)cc2F)c(OC)c1
inactive: inhibition [2] 5% | inhibition [3] -8% | outcome [5] | outcome [6] | outcome [7] | outcome [8]
active: growth inhibition [1] 96% | growth inhibition [4] 97%

O=C(Nc1nccs1)c1cc(-c2cccnc2)nc2ccc(Br)cc12
inactive: inhibition [2] 7% | inhibition [3] 5% | outcome [5] | outcome [6] | outcome [7] | outcome [8]
active: growth inhibition [1] 79% | growth inhibition [4] 100%

Cc1cc(N[C@@H](Cc2ccccc2)C(=O)Nc2ccccc2)nc(NCC2CCCCC2)n1
inactive: inhibition [2] 12% | inhibition [3] 1% | outcome [5] | outcome [6] | outcome [7] | outcome [8]
active: growth inhibition [1] 55% | growth inhibition [4] 98%

Cc1ccc(C(CC(=O)Nc2nccs2)c2ccc(OC(C)C)cc2)cc1 (stereo not given)
inactive: inhibition [2] 5% | inhibition [3] 3% | outcome [5] | outcome [6] | outcome [7] | outcome [8]
active: growth inhibition [1] 90% | growth inhibition [4] 94%

O=C(NNC(=O)c1ccc(CCN2CCC(c3nc(COCC(F)(F)F)c(-c4ccc(F)cc4)o3)CC2)cc1)Nc1ccc(Oc2ccccc2)cc1
active: growth inhibition [1] 89% | growth inhibition [4] 102%
inactive: inhibition [2] 38% | inhibition [3] 4% | outcome [5] | outcome [6] | outcome [7] | outcome [8]

COc1cc(-c2nc(-c3ccccc3)c(-c3ccccc3)[nH]2)cc(OC)c1O
active: growth inhibition [1] 90% | growth inhibition [4] 100%
inactive: inhibition [2] 5% | inhibition [3] -2% | outcome [5] | outcome [6] | outcome [7] | outcome [8]

Clc1ccccc1C=NNc1ccnc2ccccc12
active: growth inhibition [1] 50% | growth inhibition [4] 100%
inactive: inhibition [2] 25% | inhibition [3] -3% | outcome [5] | outcome [6] | outcome [7] | outcome [8]
